Measurements reported in PubChem BioAssay (EPA / NIEHS).
Where “and” joins values, the source holds several entries; their conditions need not be identical. Identical values can stand only once. Inconclusive results are not listed. Some compounds were tested as several samples or in several runs, with calls that do not always agree. Calls of active or inactive are those of the source. How the source made its calls: active means hit-call score of the fitted dose curve at least 0.9, where 1 is the maximum; inconclusive means response in the unintended direction; inactive means score below 0.9.

target: Cellular tumor antigen p53 (Homo sapiens) (UniProt P04637); experiment: TOX21_p53_BLA_p2_ratio: Tox21 HCT-116 p53 Agonism Beta-lactamase Assay, Ratio, Phase 2 (AID 2283592)
Sequence (P04637 whole entry, looked up, the tested form may be a part): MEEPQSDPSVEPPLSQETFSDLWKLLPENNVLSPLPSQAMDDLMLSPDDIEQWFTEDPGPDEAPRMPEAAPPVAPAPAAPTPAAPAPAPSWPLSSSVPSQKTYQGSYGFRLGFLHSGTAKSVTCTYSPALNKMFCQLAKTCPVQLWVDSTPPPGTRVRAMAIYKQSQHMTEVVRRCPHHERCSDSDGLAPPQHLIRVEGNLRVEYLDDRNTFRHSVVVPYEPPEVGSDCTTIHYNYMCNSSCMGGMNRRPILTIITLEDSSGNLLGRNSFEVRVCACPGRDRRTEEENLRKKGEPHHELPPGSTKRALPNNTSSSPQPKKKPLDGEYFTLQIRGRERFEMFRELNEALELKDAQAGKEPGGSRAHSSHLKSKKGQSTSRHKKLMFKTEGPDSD
Text: TOX21_p53_BLA_p2 is a cell-based, single-readout assay that uses HCT116, a human intestinal cell line, […] in a 1536-well plate.TOX21_p53_BLA_p2_ratio is an assay readout measuring reporter gene via receptor activity and designed using inducible reporter (beta lactamase induction) detected with GAL4 b-lactamase reporter gene. The signal is derived from the ratio of cleaved (ch2) to uncleaved (ch1) reporter gene substrate used as the measure of target activity.Data from the assay component TOX21_p53_BLA_p2_ratio was analyzed into 1 assay endpoint. This assay endpoint, TOX21_p53_BLA_p2_ratio, was analyzed in the positive analysis fitting direction relative to DMSO as the negative control and baseline of activity. Using a type of inducible reporter, gain-of-signal activity can be used to understand changes in the reporter gene as they relate to the gene TP53. Furthermore, this assay endpoint can be referred to as a primary readout, because this assay has produced multiple assay endpoints and this ratio serves a reporter gene function to understand target activity. To generalize the intended target to other relatable targets, this assay endpoint is annotated to the DNA binding intended target family, where the subfamily is tumor suppressor.
Thawing Method: Place 14 mL of pre-warmed thaw medium into a 15 mL of conical tub. Remove the vial of cells to be thawed from liquid nitrogen and thaw rapidly by placing at 37C in a water bath with gentle agitation for 1-2 minutes. Decontaminate the vial by wiping with 70% ethanol before opening in a biological safety cabinet. Transfer the vial contents drop-wise into 14 mL of thaw medium in a sterile 15-mL conical tub. Centrifuge cells at 900 rpm for 4 minutes and resuspend in thaw medium. Transfer contents to the T75 tissue culture flask containing Thaw Medium and place flask in a humidified 37C/5% CO2 incubator. Switch to growth medium at first passage.Propagation Method: Aspirate medium, rinse once in DPBS, add 0.25% Trypsin/EDTA and swirl to coat the cell evenly. Add an equal volume of Growth Medium to inactivate Trypsin after 2-3 minutes incubation at 37C. Centrifuge cells at 900 rpm for 4 minutes and resuspend in growth medium. Cell should be passage or fed at least twice a week.Assay Protocol: Harvest cells from culture in growth medium and resuspend in assay medium. 2.2 Dispense 4000 cells/5 uL/well into 1536-well black/clear bottom plates using a Multidrop dispenser. After the cells were incubated at 37C for 5 hours, 23 nL of compounds dissolved in DMSO were transferred to the assay plate by a PinTool resulting in a 217-fold dilution. Incubate the plates for 16 hours at 37C, 5% CO2. Add 1 uL of 6X LiveBLAzer FRET B/G (CCF4-AM) Substrate Mixture to each well using a BioRAPTR dispenser and incubate the plates at room temperature for 2 hours. Measure fluorescence intensity at 460 and 530 nm emission and 405 nm excitation by an Envision detector. Data is expressed as the ratio of 460nm/530nm emissions. Add 4 uL of Cell-titer Glo to each well using BioRAPTR and incubate the plates at room temperature for 2 hours. Measure fluorescence intensity by a VewLux plate reader.

Row | Structure (SMILES) | AC50 | outcome
1 | CCC[CH2][Sn]([Cl])([CH2]CCC)[CH2]CCC | 31.8 µM (active) and 46 µM (active) | –
2 | COC(=O)Nc1nc2ccccc2[nH]1 | 10.1 µM (active) and 7.91 µM (active) | –
3 | N#CC(Br)(Br)C(N)=O | – | inactive
4 | CCN(CC)CCO | – | inactive
5 | CCCCCCCCn1sccc1=O | 20.8 µM (active) | inactive
6 | CN(C)c1ccc(C(=O)c2ccc(N(C)C)cc2)cc1 | 748 nM (active) and 1.29 µM (active) | –
7 | C=CCc1ccc2c(c1)OCO2 | – | inactive
8 | Cc1ccc([N+](=O)[O-])cc1 | – | inactive
9 | O=C(O)C1C2CCC(O2)C1C(=O)O (stereo not given) | – | inactive
10 | [O-][Cl+]O | – | inactive
11 | COC(=O)c1ccccc1N | – | inactive
12 | CC(C)(C)OOC(=O)c1ccccc1 | – | inactive
13 | Cn1cc(-c2ccccc2)c(=O)c(-c2cccc(C(F)(F)F)c2)c1 | – | inactive
14 | C1=Cc2cccc3cccc1c23 | – | inactive
15 | CCCCCCCCCCCCCN1CC(C)OC(C)C1 (stereo not given) | – | inactive
16 | Clc1ccc(C(c2ccc(Cl)cc2)C(Cl)(Cl)Cl)cc1 | 60.7 µM (active) and 31.1 µM (active) | inactive
17 | CC(C)(OOC(C)(C)c1ccccc1)c1ccccc1 | – | inactive
18 | O=P(OCCCl)(OCCCl)OCCCl | – | inactive
19 | Brc1ccc(Oc2ccccc2)cc1 | – | inactive

Row | Structure (SMILES) | AC50 | outcome
20 | CCCCC(CC)COC(=O)c1ccc(C(=O)OCC(CC)CCCC)c(C(=O)OCC(CC)CCCC)c1 (stereo not given) | – | inactive
21 | c1ccc2c(c1)-c1cccc3cccc-2c13 | – | inactive
22 | Nc1ccc([N+](=O)[O-])cc1 | – | inactive
23 | Nc1ccc(Cc2ccc(N)cc2)cc1 | – | inactive
24 | Cc1ccc(N=C=O)cc1N=C=O | – | inactive
25 | [As]#[In] | – | inactive
26 | ClCCOCCCl | – | inactive
27 | O=C(N[C@H](c1ccccc1)[C@@H]1CN2CCC1CC2)c1c(Cl)ccc(C(F)(F)F)c1Cl | – | inactive
28 | Nc1ccc(N=Nc2ccccc2)cc1 | – | inactive
29 | Oc1ccc2ccc3cccc4ccc1c2c34 | – | inactive
30 | O=Cc1ccco1 | – | inactive
31 | CS(=O)(=O)NC(=O)c1cc(Oc2ccc(C(F)(F)F)cc2Cl)ccc1[N+](=O)[O-] | – | inactive
32 | Cc1ccc(N)c(N)c1 | – | inactive
33 | Cc1cccc(N)c1N | – | inactive
34 | CCC12COCN1COC2 | – | inactive
35 | ClC1=C(Cl)C2(Cl)C3C(Cl)C=CC3C1(Cl)C2(Cl)Cl (stereo not given) | – | inactive
36 | c1ccc2c(c1)oc1ccccc12 | – | inactive
37 | CCCCOC(=O)c1ccccc1C(=O)OCc1ccccc1 | – | inactive
38 | Cc1ccc(N)cc1 | – | inactive
